# A selection: hits, their analogues and other compounds. The true share with any hit is near 2.7%.
# A549 tox – Nrf2 qHTS screen for inhibitors: counterscreen for cytotoxicity; A549 ARE-Fluc cells, CellTiter-Fluor viability, 18-24 h; Potency, µM (highest dose often 46 µM), for the others: at the top dose activity change, negative = cytotoxicity, most hits filed as inhibitors; 0.16% of 390,000 active; also: potency is read from the fitted curve at half-maximal effect; % is scaled to controls: 0 for no effect and ±100 for the full control effect
#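 A549 ARE-Fluc cells in 5% FBS OPTI-MEM, 5000 cells/well, rested 2 h then exposed to compounds in concentration-response for 18-24 h at 37 °C. Viability by CellTiter-Fluor fluorescence (Ex 405/Em 525) after 30 min; luciferase luminescence (BugLite, 15 min, RT) read afterwards.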
# Nrf2 ARE act – qHTS of Nrf2 Activators | AREc32 ARE-luciferase reporter (MCF7-derived line), luminescence, 24 h | 0.31% of 410,000 active | Potency, µM (titrated, usually from 46.1 µM), for inactives: at the top dose activation, actives largely listed as activators; also: potency is read from the fitted curve at half-maximal effect; % of control where 0% means no effect; nearly all actives have a fitted effect of over 65% in size
#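 Reporter line AREc32 (ARE-Fluc), seeded overnight in OPTI-MEM with 5% FBS; compound pin-transferred, 24 hr at 37 deg C, 5% CO2; luminescent read-out.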
# Nrf2 inh – Nrf2 qHTS screen for inhibitors. A549 ARE-Fluc reporter, luciferase luminescence, 18-24 h. Potency, µM (top dose mostly 46 µM), inactives show top-dose activity change, negative = inhibition, actives largely listed as inhibitors. 2.1% of 360,000 active. AID 504444, 2011; also: potency is read from the fitted curve at half-maximal effect; % is scaled to controls: 0 for no effect and ±100 for the full control effect; nearly all actives have a fitted effect of over 60% in size
#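 Quantitative HTS in A549 cells stably bearing an antioxidant response element-firefly luciferase construct. Inhibition of Nrf2-driven transcription was scored by luminescence after 18-24 h of compound exposure at 37 °C.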
# ERG Ets-DNA blk – qHTS for Small Molecule Inhibitors of the ERG Ets/DNA interaction. Potency, µM (series often up to 76.9 µM), for the others: top-dose FP activity, negative = inhibition, most hits filed as inhibitors. fluorescence polarization, His-ERG Ets domain / labelled DNA. AID 624246, 2012. Transcriptional regulator ERG (Homo sapiens), P11308. 0.028% of 370,000 active; active = well fitted inhibition curve with a large enough effect in the polarisation, with a control signal flat; inconclusive = small, poorly fitted or top-dose-only effect, or effect the other way, or a change in a side signal; inactive = no such curve, though single readings can be large or run the other way; the % refers to the polarisation;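 also: polarization taken with two DNA probes labelled with fluorescein and Texas red; potency is read from the fitted curve at half-maximal effect; % of control where 0% means no effect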
# Target sequence (P11308 whole entry, looked up, the tested form may be a part): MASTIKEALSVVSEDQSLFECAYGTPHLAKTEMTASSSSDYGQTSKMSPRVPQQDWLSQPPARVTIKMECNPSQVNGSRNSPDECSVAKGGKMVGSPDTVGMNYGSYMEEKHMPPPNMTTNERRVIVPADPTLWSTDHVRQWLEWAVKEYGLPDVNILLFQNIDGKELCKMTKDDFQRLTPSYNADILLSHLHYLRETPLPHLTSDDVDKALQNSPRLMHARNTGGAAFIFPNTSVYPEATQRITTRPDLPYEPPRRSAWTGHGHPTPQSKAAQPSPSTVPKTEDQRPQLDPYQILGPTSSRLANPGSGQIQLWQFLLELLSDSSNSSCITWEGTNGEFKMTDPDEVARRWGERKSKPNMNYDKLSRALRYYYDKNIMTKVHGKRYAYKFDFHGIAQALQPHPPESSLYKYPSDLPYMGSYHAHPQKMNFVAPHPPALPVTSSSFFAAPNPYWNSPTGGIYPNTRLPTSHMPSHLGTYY
#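 His-tagged ERG Ets domain (1 uM in the protein solution; 300mM KCl, 50mM Tris-HCl, 1mM EDTA, 1mM DTT, pH 7.5) received compound, then a probe mix of 5 nM fluorescein-DNA and 100nM Texas-615-DNA. Fluorescence polarization was read for both dyes.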
# LDHA inh – qHTS assay for inhibitors of human lactate dehydrogenase. 0.15% of 480,000 active. AID 1347041, 2019. L-lactate dehydrogenase A chain (Homo sapiens), P00338. purified LDHA, NADH/diaphorase-resazurin fluorescence; hits give low values. activity change, % (values are at about 110 or 230 µM); in the data active = activity change below about -30%; inconclusive = mostly about -25% to -30%;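 also: plate controls were DMSO wells for no effect and wells without enzyme for full effect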
#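 Human LDH5 at 2 nM final in Tris HCl pH 7.4 with 0.06 mM NADH and 0.2 mM pyruvate, reacted 5 minutes at room temperature. Remaining NADH coupled via diaphorase/resazurin; resorufin fluorescence read at 0 and 20 minutes, normalized to enzyme-free and DMSO wells.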
# 12-LOX inh – Primary qHTS assay for inhibitors of human arachidonate 12S-lipoxygenase (ALOX12): Round 2; purified 12hLO, xylenol orange hydroperoxide absorbance; Potency, µM (series often up to 108 µM), for inactives: top-dose activity change, negative = inhibition, usual class: inhibitors; 1.1% of 580,000 active; AID 1671190, 2021; also: potency is read from the fitted curve at half-maximal effect; % is scaled to controls: 0 for no effect and ±100 for the full control effect
#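 Purified human 12hLO (150 nM final) in 25 mM Hepes, 0.01% Triton X-100, pH 7.0 was preincubated 15 min at room temperature with compound. Then 40 uM arachidonic acid was added, 30 min. Hydroperoxide was read by Fe-XO absorbance ratio 573/405 nm.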
# Starred values were filed as active, the others as inactive; i = inactive; u = inconclusive; x = not tested or not shown; ! = repeats disagree; [ ] = remark or other dose. Unless noted, calls follow the shape of the dose curve; as a rule, active = well fitted curve in the direction sought with a large enough effect; inconclusive = small, poorly fitted or top-dose-only effect, or another doubt; inactive = no such curve, though single readings can be large; an effect the other way counts as inactive or inconclusive.
SMILES,A549 tox,Nrf2 ARE act,Nrf2 inh,ERG Ets-DNA blk,LDHA inh,12-LOX inh
CC(C)(C)C(=O)NC(=S)Nc1ccc(S(=O)(=O)Nc2nccs2)cc1,-11%,-1%,-10%,3%,-1,45µM*
Cc1cc(Oc2ccc(C#N)cc2)nc(NCc2ccccc2)n1,-7%,0%,16µM*,1%,-5,-24%
O=C(Nc1ccncc1)c1cncc(Br)c1,-4%,-1%,-22%,-3%,1,u
Cc1ccc(-c2nnc(-c3ccc(NC(=O)Cc4cccs4)cc3)o2)cc1,13µM*,0%,9.2µM*,3%,-7,u
Cc1ccc(N/N=C/C=C/c2ccccc2[N+](=O)[O-])c(C)c1,x,x,x,x,6,16µM*
O=C(/C=C/c1ccc(Br)cc1)c1cccc(O)c1,x,x,x,x,12,u
Cc1c(C(=S)Nc2ccccc2)cnn1-c1ccc([N+](=O)[O-])cc1,-3%,-1%[9.22 µM],23µM*,1%,-3,-19%
CCOc1cc(C2NC(=O)c3c(sc4c3CCN(C)C4)N2)ccc1OC(=O)c1ccccc1Cl (configuration not stated),-7%,-2%,8.2µM*,u,-1,-19%
CSc1cccc(NC(=O)c2cccc(Cl)c2Cl)c1,x,x,x,x,1,-7%
Cc1ccsc1C(=O)N1CCN(S(=O)(=O)c2cccs2)CC1,-3%,0%,1%,-2%,6,i
Cc1oc(-c2nc(C#N)c(NC(C)C)o2)cc1S(=O)(=O)N1CCOCC1,x,x,x,x,-1,u
O=C(CCC1N=C2c3ccccc3N=C(SCc3cccc(Cl)c3)N2C1=O)NCc1ccco1 (configuration not stated),-13%,0%,-27%,-1%,-9,68%
N#CCSc1nccc(-c2cc(Cl)sc2Cl)n1,1%,7.9µM*,-17%,-4%,-9,4%
COc1cc(C2CC(=O)N3CN(Cc4ccccc4)CSC3=C2C#N)cc(OC)c1OC (configuration not stated),x,x,x,x,41,u
CCOC(=O)c1ccc(NS(=O)(=O)c2ccc(SC)cc2)cc1,u,0%,23µM*,-6%,-2,-16%
CC(=O)N1CCN(C(C(=O)O)c2cn(Cc3ccccc3)c3cc(C(=O)O)ccc23)CC1 (configuration not stated),x,x,x,x,-1,-29%
N#Cc1ccc(OCC(=O)N2CCN(S(=O)(=O)c3ccc(Cl)s3)CC2)cc1,-12%,0%,23µM*,-4%,-1,350%
O=C1CSC(=S)N1N=Cc1ccc(Cl)cc1Cl,-8%,5%,13%,85%,8,35µM*
COC(=O)C1=C(C)N(Cc2ccc(Cl)cc2)C(=S)NC1c1ccc(F)cc1 (configuration not stated),x,x,x,x,x,40µM*
COc1ccc(-c2nn(-c3ccccc3)cc2C(=O)NC(=S)NNC(=O)c2ccncc2)cc1,-15%,-1%,21µM*,2%,-6,32µM*
Cn1nnnc1Sc1ncnc2scc(-c3cccc(C#N)c3)c12,u,x,16µM*,x,0,x
CC(C)CCN1C[C@@H]2[C@H](C1)N(CCOc1ccccc1)C(=O)C(C)(C)[S+]2(=O)[O-],x,x,x,x,x,18%[176 µM]
O=C(Nc1ccc(F)cc1)c1ccc2c(Cl)c3c(nc2c1)CCC3,x,x,x,x,12,u
COc1cccc(/C=C(/C#N)c2ccccn2)c1OC(F)F,x,x,x,x,-5,u
COc1ccc(/C=C/c2ccc3ccccc3n2)cc1OC,x,x,x,x,4,28µM*
CSc1nnc(C)c(/C=C/NOCc2ccc(Cl)cc2)n1,-6%,3%,-6%,-10%,26,u
CC1(C)CC(NC(=S)Nc2ccccc2)CC(C)(CNC(=S)Nc2ccccc2)C1 (configuration not stated),x,x,x,x,5,28µM*
CN1CCN(CCCNC(=O)c2nc(-c3cccc4[nH]ccc34)no2)CC1,x,x,x,x,-1,-8%
COc1cc2c(cc1NC(=O)c1ccc(C)c([N+](=O)[O-])c1)oc1ccccc12,4%,4%,-4%,-6%,-2,-21%
